# Compounds with a hit are over-represented: about 17% of the library has one in this group of screens.
# TGFb SMAD3 inh = inhibitors of TGF-b signaling; HepG2 CAGA-GFP TGF-b/SMAD3 reporter, GFP fluorescence, 18 h; TGF-beta stimulated, 500 pg/mL final; Potency, µM (doses to about 46.1 µM), for inactives: top-dose activity, negative = inhibition, usual class: inhibitors; 410,000 compounds, 1.2% hits; further: on the % scale 0 is the no-effect control and ±100 the full control effect; nearly all actives have a fitted effect of over 65% in size
#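 Using HEPG2 CAGA-GFP reporter cells at 1000 cells/well, we pinned test compounds, stimulated with recombinant TGF-beta (500 pg/mL final) and measured total well GFP after 18 h.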
# TDP1 cell noCPT = qHTS for Inhibitors of human tyrosyl-DNA phosphodiesterase 1 (TDP1): qHTS in cells in absence of CPT; DT40 Tdp1-/- hTDP1 cells, no CPT, ATP luminescence, 48 h; Potency, µM (highest dose often 46.2 µM), inactives show top-dose activity change, negative = growth inhibition, hits mostly inhibitors; AID 686978, 2013; 420,000 compounds, 15% hits; further: on the % scale 0 is the no-effect control and ±100 the full control effect; nearly all actives have a fitted effect of over 55% in size
#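 Camptothecin absent (DMSO only). Human TDP1-complemented DT40 knockout cells, 400 cells/well, 37 °C for minimum 48 hr; ATP measured via CellTiter-Glo, 30 min dark incubation, luminescence.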
# HepG2 viability = kills HepG2 cells in TGF-b inhibitor counter-screen; HepG2 CAGA-GFP viability, ATP luminescence, 18 h; Potency, µM (series often up to 46.1 µM), for the others: at the highest dose activity change, negative = cytotoxicity, most hits filed as cytotoxic; 410,000 compounds, 0.76% hits; AID 588856
#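 CellTiter-Glo luminescence gave cytotoxicity after 18 hours at 37 degrees C. The cells were HepG2 CAGA-GFP in 1% FBS DMEM, stimulated with 500 pg/mL TGF-beta after compound addition. %Activity was normalised to no-cell wells (complete cell-killing) and DMSO (no toxicity), and curves were fitted and classified.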
# TDP1 cell CPT = growth inhibition of DT40 Tdp1-/-;hTDP1 cells with camptothecin (screen for TDP1 inhibitors). chicken DT40 Tdp1-/-;hTDP1 cells + 20 nM CPT, ATP luminescence, 48 h. Potency, µM (doses to about 46.2 µM), without a hit: at the highest dose activity change, negative = growth inhibition, hits mostly inhibitors. 420,000 compounds, 12% hits. AID 686979; further: on the % scale 0 is the no-effect control and ±100 the full control effect; nearly all actives have a fitted effect of over 55% in size
#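 Chicken DT40 Tdp1-/- cells stably complemented with human TDP1 were seeded at 400 cells/well in medium containing 20 nM camptothecin, exposed to pin-transferred compounds, and grown at 37 °C for at least 48 hr. Viability was read as ATP luminescence.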
# HT1080 IDH1KD tx = kills HT-1080 cells with IDH1 knockdown. HT-1080 IDH1 knockdown viability, ATP luminescence, 48 h. Potency, µM (series often up to 46.1 µM), inactives show at the top dose activity, negative = toxicity, actives largely listed as cytotoxic. 360,000 compounds, 2% hits. AID 686971;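 further: 0% = DMSO wells and -100% = cell-free medium wells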
#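 In this qHTS, HT-1080 cells depleted of IDH1 are exposed for 48 h at 37 °C to compound titrations. Toxicity is scored from CellTiter-Glo luminescence, with DMSO as full viability and medium alone as none.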
# HT1080NT lethal = kills 2HG-producing HT-1080-NT fibrosarcoma cells. HT-1080-NT fibrosarcoma viability, CellTiter-Glo ATP luminescence, 48 h. Potency, µM (series often up to 46.1 µM), for the others: top-dose activity, negative = less viability, most hits filed as cytotoxic. 360,000 compounds, 1.6% hits. AID 686970;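 further: NT is the 2HG producing partner of a matched IDH1 knockdown line; 0% = DMSO-treated cells and -100% = media-only wells without cells; nearly all actives have a fitted effect of over 55% in size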
#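 Viability of the 2HG-overproducing fibrosarcoma line after 48 hours of compound exposure at 37 degrees C was determined by luminescence with CellTiter-Glo, and concentration-effect curves were then fitted and categorized.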
# Numbers without * were called inactive; ? = inconclusive; . = not tested or not shown; [ ] = another dose, or the depositor's remark. The call rests on the fitted dose curve; in most records, active means well fitted curve in the direction sought with a large enough effect; inconclusive means small, poorly fitted or top-dose-only effect, or another doubt; inactive means no such curve, though single readings can be large; an effect the other way counts as inactive or inconclusive. Potency means the concentration at half of the fitted maximal effect.
SMILES,TGFb SMAD3 inh,TDP1 cell noCPT,HepG2 viability,TDP1 cell CPT,HT1080 IDH1KD tx,HT1080NT lethal
CCCOc1ccc([N+](=O)[O-])c(N)c1,-5.7%,-3.0%,-10.2%,11.7%,0.3%,5.4%
COc1ccc(OC)c(C2CC(=O)c3c([nH]c(C(=O)OCc4ccc(C)cc4)c3C)C2)c1 (stereo unspecified),-2.7%,0.651µM*,-3.1%,4.61µM*,.,.
COc1ccc(Cl)cc1NC(=O)CN(C)C(=O)c1ccc(N2CCCCC2)c([N+](=O)[O-])c1,-61.0%,16.4µM*,-23.5%,9.2µM*,-16.6%,-13.3%
N#CC(C(=O)OC1CCCCC1)c1nc2ccccc2nc1N1CCOCC1 (stereo unspecified),-7.8%,?,-2.3%,?,13.5%,14.3%
CCc1c(C(=O)c2ccc(Cl)cc2)oc2c(C)c3oc(=O)cc(C)c3cc12,2.7%,-7.6%,0.2%,-16.3%,9.5%,14.6%
Oc1c(C(Nc2nccs2)c2ccc(C(F)(F)F)cc2)ccc2cccnc12 (stereo unspecified),22.4µM*,?,-30.1%,?,?,?
Cc1cc(Br)ccc1SCC(=O)NCC(c1ccco1)N1CCCCC1 (stereo unspecified),?,?,-25.4%,18.4µM*,-17.7%,-17.3%
COc1c(O)cc2oc(-c3ccc(O)cc3)cc(=O)c2c1O,-12.9%,?,-17.0%,29.1µM*,-8.0%,-7.0%
COc1ccc(NCc2nnc(SCC(=O)c3ccc(OC)cc3)o2)cc1,21.0%,16.4µM*,-34.5%,?,?,-1.2%
COc1ccc2cc(CN(Cc3cccs3)Cc3nnnn3Cc3ccccc3)c(=O)[nH]c2c1,0.0%,?,-29.0%,?,1.3%,-0.9%
COc1ccc(C2=NS(=O)(=O)N(C)C(C(=O)Nc3cc(C)ccc3O)=C2)cc1OC,-3.2%,5.17µM*,-28.8%,7.31µM*,1.5%,-1.0%
O=C(c1c(F)cccc1F)N(Cc1ccccn1)C1CC1,12.6µM*,?,0.4%,-25.6%,15.2%,-4.1%
CCCCCn1c(=O)[nH]c2cc(C(=O)N3CCN(Cc4ccc5c(c4)OCO5)CC3)ccc2c1=O,0.7%,10.3µM*,-10.3%,4.61µM*,?,-3.0%
Cc1nn(-c2ccccc2)c(-n2cccc2)c1C(=O)NCc1ccccc1Cl,?,25.9µM*,-18.4%,20.6µM*,.,.
O=C(NCc1ccccc1Cl)c1ccc(CSCc2cccc(F)c2)o1,?,?,-24.3%,25.9µM*,.,.
CN(Cc1ccc(Cl)c(Cl)c1)C(=O)C1CSC2(C)CCC(=O)N12 (stereo unspecified),-25.3%,14.6µM*,-13.0%,14.6µM*,-0.5%,3.4%
FC(F)(F)Oc1ccc(NC(=S)NCCCN2CCOCC2)cc1,6.8%,-26.2%,6.9%,-14.8%,11.0%,4.9%
COc1ccccc1C(=O)Nc1cccc(N2CCC(NCc3cnn(-c4ccccc4)n3)CC2)c1,.,?,.,-9.2%[9.04 µM],.,.
CCc1ccc(C(C)(O)C(CN2CCOCC2)c2ccccc2)cc1 (stereo unspecified),-3.6%,20.6µM*,-1.3%,20.6µM*,-14.0%,-4.5%
Cc1cc(C)c(C(=O)Nc2ccc(Br)c(C(F)(F)F)c2)c(C)c1,?,11.6µM*,-22.3%,16.4µM*,-27.5%,-3.7%
CCOC(=O)c1c(C)[nH]c(C)c1C(=O)COC(=O)c1ccc(Cl)c(S(=O)(=O)NCc2ccccc2)c1,-12.6%,23.1µM*,-25.8%,20.6µM*,23.1µM*,18.4µM*
COc1cc2[nH]c(=O)n(CCCC(=O)N(C)Cc3ccccc3)c(=O)c2cc1OC,1.8%,-25.0%,-76.7%,?,.,.
CCOC(=O)c1c(C)[nH]c(C)c1C(=O)COC(=O)[C@@H](NC(=O)c1ccccc1OCC)C(C)C,?,20.6µM*,-33.3%,?,-7.5%,?
COCCNC(=O)C1CCCN(C(=O)COCc2ccccc2)CC1 (stereo unspecified),5.0%,2.4%,12.5%,3.8%,18.3%,25.7%
COc1cccc(CNc2nc3ccccc3n2C(C)C)c1O,-0.8%,?,-1.4%,20.6µM*,-7.4%,-11.9%
SMILES,TGFb SMAD3 inh,TDP1 cell noCPT,HepG2 viability,TDP1 cell CPT,HT1080 IDH1KD tx,HT1080NT lethal
Cc1c(C(=O)N2CCCC2)oc2c1-c1nn(CC(=O)NCc3cccc(F)c3)cc1CC2,?,?,-26.0%,?,.,.
O=C(Nc1ccc2nc(SCC(=O)N3CCCc4ccccc43)sc2c1)c1ccccc1,0.0%,18.4µM*,-52.1%,20.6µM*,.,.
CCC(=O)Nc1sc2c(c1C#N)CCC2,15.3%,-18.4%,-66.2%,-7.1%,-0.2%,11.6%
COc1ccc(Br)cc1C(=O)Nc1cc(C)cc(C)c1,-29.9%,?,-2.2%,?,-3.5%,-3.8%
COC(=O)[C@@H]1[C@H]2C[C@H]3c4[nH]c5ccccc5c4CCN3C[C@H]2CC[C@@H]1O,.,-26.8%,.,-25.7%,.,.
CSc1ncccc1C(=O)Nc1ccc(S(=O)(=O)N2CCCC2)cc1,6.7%,-9.8%,0.0%,-3.2%,-0.4%,-7.4%
O=C(CSC1=NC(=O)C(c2ccccc2)C(=O)N1)Nc1ccccc1[N+](=O)[O-] (stereo unspecified),5.0%,-7.4%,1.7%,1.7%,0.8%,11.5%
Cn1c(=O)c2c(SCC(=O)Nc3nccs3)nc(C3CC3)nc2n(C)c1=O,-2.1%,18.4µM*,-8.8%,23.1µM*,17.8%,23.9%
CCCCN1C(=N)N([C@@H](CN2CCC[C@H]2CN2C(N)=NC[C@@H]2Cc2ccccc2)C(C)C)C[C@H]1Cc1ccccc1,?,16.4µM*,1.1%,?,5.1%,0.0%
O=C(CC1C(=O)NCCN1Cc1cccc(C(F)(F)F)c1)NC1CCCCCC1 (stereo unspecified),5.0%,?,4.8%,-4.3%,1.0%,1.3%
COc1ccc(CCNCC(O)COc2ccc(OC)cc2C(C)(C)C)cc1 (stereo unspecified),?,?,-169.3%,?,18.4µM*,?
C#Cc1ccc(NC(=O)C2(C)CCN2C(=O)Cc2ccc(C(C)(C)C)cc2)cc1 (stereo unspecified),-29.6%,?,-19.5%,20.6µM*,10.3µM*,?
COc1ccc(-n2nc(C(=O)Nc3ccc(C)cn3)c3c4ccccc4n(C)c3c2=O)cc1Cl,-6.9%,-4.3%,8.7%,-0.8%,.,.

# High-throughput results: PubChem BioAssay, National Center for Advancing Translational Sciences (NCATS)
